In all, about 33,000 sequences were measured (“E-score (-0.5 to 0.5)”: median about -0.036, highest 2% from about 0.37 on). The list comes from a sample in which the highest values are over-represented; it also holds similar and randomly drawn sequences.
Each sequence was assayed against T1, Yer064c (UniProt P40041) (assay: PBM E-score (8-mer binding enrichment) (E-score (-0.5 to 0.5)); higher = stronger / more preferred TF binding). Conditions: protein concentration: 200 nM; construct: GST-full length.
T1 sequence: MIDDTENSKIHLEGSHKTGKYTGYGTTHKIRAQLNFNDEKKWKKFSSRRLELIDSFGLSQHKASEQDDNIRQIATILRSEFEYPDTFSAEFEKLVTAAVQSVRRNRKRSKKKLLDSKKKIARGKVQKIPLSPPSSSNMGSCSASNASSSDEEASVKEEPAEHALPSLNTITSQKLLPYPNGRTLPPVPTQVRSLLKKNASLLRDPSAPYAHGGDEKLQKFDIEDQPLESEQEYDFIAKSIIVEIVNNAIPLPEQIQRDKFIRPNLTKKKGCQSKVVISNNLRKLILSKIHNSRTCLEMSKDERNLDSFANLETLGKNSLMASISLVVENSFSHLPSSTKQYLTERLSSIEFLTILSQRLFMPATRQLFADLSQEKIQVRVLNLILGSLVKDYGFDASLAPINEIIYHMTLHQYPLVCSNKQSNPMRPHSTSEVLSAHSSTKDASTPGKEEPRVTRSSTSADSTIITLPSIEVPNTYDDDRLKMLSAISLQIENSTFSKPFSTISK
Experimental: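 Universal 'all 10-mer' protein binding microarrays (Agilent AMADID 015681) probed with GST-tagged S. cerevisiae TFs (full-length or DBD) made by in vitro transcription/translation (PURExpress), about 100-200 nM. Bound TF was detected with fluorescent anti-GST. Each ungapped 8-mer (which stands for itself and its reverse complement) is scored by the PBM enrichment score (E-score), a modified Wilcoxon-Mann-Whitney statistic from -0.5 to +0.5, computed with the Universal PBM Analysis Suite. Scale: above 0.35 generally sequence-specific binding.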

In order of rising “PBM E-score” value:
1. CGTCACCC  -0.258
2. CGCTTCCA  -0.24
3. CAAAAGCC  -0.227
4. GACGACGC  -0.226
5. AGAGCTCG  -0.222
6. GACGACCC  -0.217
7. AAAAGCCG  -0.213
8. CGCGATAC  -0.206
9. GTGGCATA  -0.194
10. GCACTGGC  -0.194
11. CCGTCCCG  -0.193
12. GGAATCCC  -0.166
13. GGCAAGAC  -0.163
14. CACGACGC  -0.163
15. AACTCTCC  -0.159
16. CGGCCCGA  -0.157
17. AGCAAATA  -0.157
18. CTTATCCC  -0.147
19. GGCCGGAA  -0.146
20. ATGTAGCA  -0.146
21. ACCTGGCA  -0.145
22. ACGAGAGC  -0.143
23. GAGCTTCA  -0.142
24. CGGGAGAA  -0.141
25. GTTGGCAA  -0.14
26. ACATCTGG  -0.137
27. AGCGTCCG  -0.131
28. CGTGCGTC  -0.13
29. CGTTTCGC  -0.125
30. CGAATCCC  -0.125
31. CGGTACAG  -0.12
32. ATATCATC  -0.113
33. CACAACTG  -0.113
34. CAGCAAGA  -0.11
35. TACGGCGA  -0.108
36. GGAACCAA  -0.106
37. AACGACAC  -0.105
38. CTCCACCC  -0.099
39. AAGGAAGG  -0.0955
40. GAGAGGAA  -0.0878
41. ACCGAGTA  -0.0874
42. ATGTAAGC  -0.0792
43. AATATCCG  -0.0742
44. CACTCTCC  -0.0733
45. ACCTTGGA  -0.0702
46. ACGCGAGC  -0.0659
47. CAAAACTC  -0.0536
48. CGTCAAAA  -0.0525
49. ACAACTGC  -0.0478
50. CACTCTCA  -0.0477
51. ATCTTCCG  -0.0471
52. GTAGAGCA  -0.0431
53. CACGACAC  -0.043
54. GTTCTATA  -0.0345
55. AGAATCCT  -0.0297
56. AAAGACCA  -0.029
57. CACCAACC  -0.0246
58. CGTCACCA  -0.0242
59. CCCGCATA  -0.019
60. CCTTCCCA  -0.0175
61. AGGGAAGA  -0.0141
62. CGTCATAG  -0.0141
63. GGTAGGGA  -0.0117
64. AGACCCGG  -0.0102
65. AAGGGTGT  -0.00845
66. CGTCATAA  -0.00764
67. CCATCGGA  -0.00521
68. ATGAGCCC  -0.00355
69. CTTCATAC  -0.00264
70. CGGCTACA  -0.00254
71. GGTGAGCA  -0.00163
72. ATATCATA  0.00064
73. ATTTTGTA  0.00667
74. AATGCGTA  0.00743
75. GACGACGA  0.00788
76. TAGATGAA  0.00973
77. TACGACAA  0.0113
78. GAATGAGA  0.0143
79. CCATCCCA  0.0189
80. AAGCTTAA  0.0226
81. CGATTCTA  0.0229
82. TGTGCTAA  0.0249
83. AACTGTTA  0.0274
84. TACCTGGA  0.0309
85. ACATCGGA  0.0356
86. CGCGAGCC  0.0358
87. GGTCACCA  0.036
88. CCAATCAG  0.0381
89. CACTCACA  0.0403
90. CGAATCCG  0.0437
91. CACGACGA  0.044
92. GGTCAAAA  0.0441
93. AACTCTCA  0.0457
94. CACTCAAC  0.0472
95. ATTCACCG  0.0472
96. AGGTCTTA  0.0474
97. AAATCAAG  0.0497
98. CGCGAGTA  0.0526
99. ACGGATGG  0.0552
100. AAAATAAC  0.0567
101. AGAAAATC  0.0604
102. ATTCACCC  0.0614
103. CAATGCAC  0.0625
104. CGTCAAAG  0.0679
105. TACGACGA  0.071
106. AGCGAGTG  0.0737
107. GTATCATA  0.0771
108. AGAATCCC  0.0788
109. CTCGTAAC  0.0792
110. CAGTGATC  0.0804
111. GCTTTCAA  0.0808
112. GGTCATAA  0.081
113. TGTCATAA  0.0821
114. CAAAATCC  0.087
115. AACTTCCG  0.0922
116. GCATCATA  0.0926
117. AGCGCTGG  0.0943
118. TACGCAGA  0.1
119. CACTCAAA  0.107
120. ACATCATA  0.107
121. AAGTCTCC  0.107
122. AGACACCG  0.11
123. CACTCACG  0.112
124. AGCGAGTA  0.115
125. AACTCAAC  0.123
126. GGTCATAC  0.123
127. AGAATCGC  0.127
128. GGCTCACA  0.13
129. AACGACTG  0.133
130. AGACATAT  0.137
131. TAGCCACA  0.14
132. GTCGGCGA  0.141
133. ACAATTAA  0.144
134. ACAAGAGT  0.149
135. ACCCTATG  0.155
136. ATGTCTCG  0.17
137. AACGACTT  0.177
138. CCAATCAC  0.182
139. CAGTCCTA  0.183
140. AAGTCCTA  0.186
141. CGTCATAC  0.192
142. ATATGCAG  0.196
143. AGCCATAG  0.199
144. TACTCAAA  0.201
145. ACAATCAA  0.202
146. CACTCACC  0.207
147. CAGTCTCC  0.211
148. AACTCACG  0.211
149. ACATCATC  0.212
150. CAATCAAG  0.212
151. AAGTCTTA  0.213
152. ATTCAAAT  0.214
153. ATGTCTCC  0.216
154. CAATCAGG  0.218
155. GTCACAGA  0.237
156. CACGACTG  0.238
157. AAGTCTCA  0.239
158. AATCTTAA  0.244
159. AATCTTCG  0.25
160. GGAATCAA  0.257
161. AACTCACA  0.259
162. AACTCACC  0.275
163. CAGTCTTA  0.278
164. TAGCCATA  0.28
165. ACTCAAAT  0.294
166. ATCGACTC  0.304
167. CTGAGCCA  0.31
168. TAATCAAA  0.315
169. AGAATCAG  0.325
170. CCCGAGTC  0.329
171. GTCGACTA  0.335
172. GAGCCATC  0.342
173. AGTCAAAC  0.35
174. TAATCAGA  0.35
175. ACAATCAC  0.351
176. AAATCATT  0.359
177. TAGTCTCA  0.36
178. GAGCCATA  0.366
179. TACTCACA  0.367
180. CAATCATG  0.369
181. AGAATCAC  0.374
182. ACCGAGTC  0.377
183. CGAATCAG  0.384
184. AAATCATG  0.385
185. ACAATCAT  0.385
186. AAATCATA  0.387
187. AACGACTA  0.393
188. ATGAGCCA  0.396
189. GAGTCCTA  0.399
190. CGAATCAC  0.4
191. AAATCATC  0.403
192. CACGACTA  0.403
193. AGCGAGTC  0.405
194. CGCGAGTC  0.405
195. AGTCAAAG  0.406
196. AGTCAAAA  0.408
197. GACTCTCC  0.411
198. GAGTCTCA  0.411
199. AGTCAAAT  0.412
200. ATGTCTCA  0.414
201. GACGACTA  0.415
202. TACGACTA  0.415
203. GACTCTCA  0.418
204. GGAATCAC  0.418
205. GAGTCTCC  0.419
206. AACGACTC  0.427
207. CACGACTC  0.437
208. AGAATCAT  0.44
209. GACGACTC  0.442
210. GAGTCTTA  0.453
211. TAATCATA  0.457
212. GAATCATA  0.464
213. AGTCACCA  0.469
214. GACTCAAC  0.472
215. GACTCACA  0.472
216. AGTCACCG  0.476
217. AGTCATAA  0.476
218. GACTCACC  0.478
219. AGTCACCC  0.479
220. GACTCAAA  0.48
221. AGTCATAG  0.482
222. AGTCATAT  0.484
223. AGTCATAC  0.486

Source: the supplement of paper PMC3334620
